Laboratory results as given in the supplement of paper PMC10849652.
The full data set covers some 8,800 targets. This sample favours those with a hit. About 0.5% of all pairs of compound and target were hits.

Key:
Test in all cases: log2 fold change, soluble protein after heating vs DMSO (PISA); higher = thermal stabilisation; K562 lysate, 10 uM; active = over 0.2 and 3.5 SD of the protein, either way, in both replicates (recomputed)
erlotinib = compound: C#Cc1cccc(Nc2ncnc3cc(OCCOC)c(OCCOC)cc23)c1 [erlotinib]
Method in brief: (§1)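 Pellets of K562 cells were dounce-homogenised in PBS pH 7.4 with 1 mM MgCl2, and the crude extract was held at 1 mg/mL protein for a 30 min treatment with 10 μM compound. Aliquots were heated for 3 min over 48°C-58°C and pooled before NP-40 was added to 0.5% at 4°C. The supernatant from 21,000xg for 90 min was quantified by TMTpro 16plex LC-MS/MS with channel sums equalised. Values are reported from duplicates as log-two fold change in thermal stability relative to solvent controls.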

[1] = compound: C/C(=N\NC(=O)C1=CC(=CC=C1)S(=O)(=O)N2CCOCC2)/C3=C(C=CC(=C3)Cl)O
Method in brief: as §1

[2] = compound: C1=CC(=CC=C1C2=NC3=C(N2)C=C(C=C3)C(=O)N)OC4=CC=C(C=C4)Cl
Method in brief: as §1

[3] = compound: C1=CC2=C(C=CC(=C2)/C=C\3/C(=O)NC(=NCC4=CC=CS4)S3)N=C1
Method in brief: as §1

[4] = compound: C1=CC2=NC=CN=C2C=C1/C=C/3\C(=O)NC(=O)S3
Method in brief: as §1

[5] = compound: C1=CC=C(C=C1)C2=NC(=C(N2)C3=CC=NC=C3)C4=CC(=C(C=C4)Cl)O
Method in brief: as §1

[6] = compound: C1=CC=C2C(=C1)C3=NNC4=CC=CC(=C43)C2=O
Method in brief: as §1

[7] = compound: C1CCN(C1)C(=O)NC2=CC=CC(=C2)NC3=NC=C(C(=N3)NCCC4=CN=CN4)Br
Method in brief: as §1

[8] = compound: C1CN(CCC1(CC2=CC=C(C=C2)Cl)N)C3=NC=NC4=C3C=CN4
Method in brief: as §1

IRAK-1-4 Inhibitor I = compound: C1COCCN1CCN2C3=CC=CC=C3N=C2NC(=O)C4=CC(=CC=C4)[N+](=O)[O-] [IRAK-1-4 Inhibitor I]
Method in brief: as §1

ibrutinib = compound: C=CC(=O)N1CCC[C@@H](n2nc(-c3ccc(Oc4ccccc4)cc3)c3c(N)ncnc32)C1 [ibrutinib]
Method in brief: as §1

[9] = compound: CC(=O)c1cnc2ccc(-c3cc(Cl)c(O)c(Cl)c3)nc2c1N[C@H]1CC[C@H](CN(C)C)CC1
Method in brief: as §1

ralimetinib = compound: CC(C)(C)Cn1c(N)nc2ccc(-c3[nH]c(C(C)(C)C)nc3-c3ccc(F)cc3)nc21 [ralimetinib]
Method in brief: as §1

[10] = compound: CC(C)(O)CC(=O)NCCn1ccc2ncnc(Nc3ccc(Oc4cccc(C(F)(F)F)c4)c(Cl)c3)c21
Method in brief: as §1

[11] = compound: CC(C)C1=C2N=C(C=C(N2N=C1)NCC3=CC=CC=C3)NCCCCCCN
Method in brief: as §1

[12] = compound: CC1=C(C(CC(=O)N1)C2=CC=C(C=C2)C(F)(F)F)C(=O)NC3=C(C=C4C(=C3)C=NN4)F
Method in brief: as §1

[13] = compound: CC1=C(C2=C(C=C1)C(=O)C3=CC=CC=C3N2CCCN)C
Method in brief: as §1

[14] = compound: CC1=C(C=C(C=C1)NC(=O)C2=CC(=CC=C2)C(C)(C)C#N)NC3=CC4=C(C=C3)N=CN(C4=O)C
Method in brief: as §1

[15] = compound: CC1=C(C=C(C=C1)NC(=O)C2=CC(=CC=C2)N(C)C)NC(=O)C3=CC=C(C=C3)O
Method in brief: as §1

[16] = compound: CC1=CC=C(C=C1)SC2=C3C=C(SC3=CN=C2)C(=O)N
Method in brief: as §1

Measured: log2 fold change

ZC3HC1 (UniProt Q86WB0)
inactive: erlotinib 0.011 | [1] -0.123 | [2] -0.006 | [3] 0.005 | [4] -0.009 | [5] 0.007 | [6] 0.009 | [7] 0.011 | [8] 0.018 | IRAK-1-4 Inhibitor I -0.003 | ibrutinib -0.021 | [9] 0.013 | ralimetinib 0.033 | [10] -0.004 | [11] -0.003 | [12] 0.012 | [13] 0.004 | [14] -0.002 | [15] 0.006 | [16] 0.013

USP48 (UniProt Q86UV5)
inactive: erlotinib 0.022 | [1] 0.001 | [2] -0.015 | [3] -0.051 | [4] 0.006 | [5] 0.001 | [6] 0.049 | [7] -0.033 | [8] 0.013 | IRAK-1-4 Inhibitor I -0.026 | ibrutinib -0.028 | [9] -0.224 | ralimetinib -0.038 | [10] 0.031 | [11] -0.009 | [12] 0.018 | [13] 0 | [14] -0.039 | [15] 0.041 | [16] -0.227

ZNF609 (UniProt O15014)
inactive: erlotinib -0.035 | [1] -0.013 | [2] 0.028 | [3] -0.029 | [4] -0.053 | [5] -0.023 | [6] -0.109 | [7] -0.008 | [8] 0.026 | IRAK-1-4 Inhibitor I -0.005 | ibrutinib 0.005 | [9] -0.025 | ralimetinib 0.01 | [10] -0.034 | [11] -0.001 | [12] 0.01 | [13] -0.045 | [14] -0.082 | [15] 0.013 | [16] -0.058

ZMAT2 (UniProt Q96NC0)
Chain of UniProt Q96NC0 (Q96NC0 whole entry, looked up): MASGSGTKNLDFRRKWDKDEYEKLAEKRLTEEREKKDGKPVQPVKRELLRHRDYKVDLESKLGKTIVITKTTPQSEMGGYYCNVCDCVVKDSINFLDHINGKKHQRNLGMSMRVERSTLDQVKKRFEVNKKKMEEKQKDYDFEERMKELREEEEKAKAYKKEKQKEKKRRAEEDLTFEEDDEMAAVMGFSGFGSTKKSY
inactive: erlotinib 0.025 | [1] -0.037 | [2] 0.025 | [3] -0.023 | [4] -0.026 | [5] 0.023 | [6] 0.055 | [7] -0.007 | [8] -0.048 | IRAK-1-4 Inhibitor I 0.066 | ibrutinib 0.009 | [9] -0.016 | ralimetinib -0.011 | [10] 0.013 | [11] 0.035 | [12] -0.004 | [13] -0.021 | [14] 0.032 | [15] -0.028 | [16] -0.022

VAC14 (UniProt Q08AM6)
Chain of UniProt Q08AM6 (Q08AM6 whole entry, looked up): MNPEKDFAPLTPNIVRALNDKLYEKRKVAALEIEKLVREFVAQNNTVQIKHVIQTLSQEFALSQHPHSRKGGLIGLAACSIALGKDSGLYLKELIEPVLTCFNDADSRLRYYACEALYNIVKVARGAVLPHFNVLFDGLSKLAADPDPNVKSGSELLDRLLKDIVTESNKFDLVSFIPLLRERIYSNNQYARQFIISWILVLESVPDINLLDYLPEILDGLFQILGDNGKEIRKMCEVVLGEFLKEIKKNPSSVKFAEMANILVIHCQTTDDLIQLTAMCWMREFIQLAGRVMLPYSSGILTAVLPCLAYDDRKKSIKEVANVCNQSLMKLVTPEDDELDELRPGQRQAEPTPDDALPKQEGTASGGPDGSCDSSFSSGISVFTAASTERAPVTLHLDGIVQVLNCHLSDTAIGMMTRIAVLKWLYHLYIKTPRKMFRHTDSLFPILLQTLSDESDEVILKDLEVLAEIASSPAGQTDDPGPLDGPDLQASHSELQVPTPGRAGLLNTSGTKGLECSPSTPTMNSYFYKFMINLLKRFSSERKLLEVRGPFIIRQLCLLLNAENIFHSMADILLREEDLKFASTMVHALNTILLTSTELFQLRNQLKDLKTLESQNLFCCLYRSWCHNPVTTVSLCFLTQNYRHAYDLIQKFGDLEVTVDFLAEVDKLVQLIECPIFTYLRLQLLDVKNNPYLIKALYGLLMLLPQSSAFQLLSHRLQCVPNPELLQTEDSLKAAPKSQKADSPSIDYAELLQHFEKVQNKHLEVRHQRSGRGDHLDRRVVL
inactive: erlotinib -0.007 | [1] 0.02 | [2] -0.004 | [3] 0.032 | [4] 0.024 | [5] -0.006 | [6] -0.023 | [7] 0.006 | [8] 0.015 | IRAK-1-4 Inhibitor I 0.024 | ibrutinib -0.029 | [9] -0.025 | ralimetinib -0.003 | [10] -0.055 | [11] 0.002 | [12] -0.008 | [13] 0.005 | [14] 0.003 | [15] 0.039 | [16] -0.034

YTHDF3 (UniProt Q7Z739)
inactive: erlotinib -0.009 | [1] -0.003 | [2] -0.035 | [3] -0.029 | [4] 0.089 | [5] -0.183 | [6] 0.003 | [7] -0.04 | [8] 0.036 | IRAK-1-4 Inhibitor I 0.12 | ibrutinib -0.026 | [9] 0.066 | ralimetinib -0.014 | [10] -0.033 | [11] 0.008 | [12] 0.017 | [13] 0.074 | [15] 0.009 | [16] 0.096
active: [14] -0.334

VPS18 (UniProt Q9P253)
Chain of UniProt Q9P253 (Q9P253 whole entry, looked up): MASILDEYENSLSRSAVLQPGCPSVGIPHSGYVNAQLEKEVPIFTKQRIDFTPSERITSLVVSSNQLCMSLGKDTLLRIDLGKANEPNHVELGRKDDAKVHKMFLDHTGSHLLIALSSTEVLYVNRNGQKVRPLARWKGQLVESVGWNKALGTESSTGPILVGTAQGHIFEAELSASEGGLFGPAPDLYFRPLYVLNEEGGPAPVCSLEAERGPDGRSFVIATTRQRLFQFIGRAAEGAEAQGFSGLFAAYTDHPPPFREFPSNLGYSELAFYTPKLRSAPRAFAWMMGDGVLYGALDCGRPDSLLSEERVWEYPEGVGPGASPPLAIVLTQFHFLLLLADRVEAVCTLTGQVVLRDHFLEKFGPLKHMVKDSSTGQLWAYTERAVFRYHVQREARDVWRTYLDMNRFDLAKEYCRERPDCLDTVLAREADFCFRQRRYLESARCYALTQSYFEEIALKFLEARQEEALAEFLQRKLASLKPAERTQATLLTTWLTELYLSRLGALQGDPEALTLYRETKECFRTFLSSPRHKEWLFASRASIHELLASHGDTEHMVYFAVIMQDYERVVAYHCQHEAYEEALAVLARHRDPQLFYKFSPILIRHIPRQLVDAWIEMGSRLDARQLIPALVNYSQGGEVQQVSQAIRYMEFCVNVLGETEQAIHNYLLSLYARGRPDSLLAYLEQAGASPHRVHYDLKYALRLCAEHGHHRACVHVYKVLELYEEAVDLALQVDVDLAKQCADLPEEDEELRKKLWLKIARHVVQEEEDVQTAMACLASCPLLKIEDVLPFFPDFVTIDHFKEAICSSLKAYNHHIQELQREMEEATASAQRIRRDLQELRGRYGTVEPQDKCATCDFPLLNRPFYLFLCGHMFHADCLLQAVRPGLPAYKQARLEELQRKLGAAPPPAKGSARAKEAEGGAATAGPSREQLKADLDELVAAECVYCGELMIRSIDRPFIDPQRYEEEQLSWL
inactive: erlotinib 0.018 | [1] 0.056 | [2] -0.032 | [3] -0.021 | [4] -0.016 | [5] 0.051 | [6] -0.076 | [7] -0.017 | [8] 0.053 | IRAK-1-4 Inhibitor I -0.034 | ibrutinib -0.007 | [9] -0.026 | ralimetinib 0.038 | [10] -0.065 | [11] -0.022 | [12] 0.004 | [13] -0.046 | [14] -0.004 | [15] -0.041 | [16] 0.009

XPO5 (UniProt Q9HAV4)
inactive: erlotinib 0.026 | [1] 0.024 | [2] -0.02 | [3] 0.005 | [4] 0 | [5] -0.003 | [6] -0.044 | [7] 0.008 | [8] 0.035 | IRAK-1-4 Inhibitor I -0.015 | ibrutinib -0.041 | [9] 0.003 | ralimetinib 0 | [10] -0.043 | [11] -0.039 | [12] -0.014 | [13] -0.01 | [14] -0.004 | [15] 0.043 | [16] -0.01

YEATS4 (UniProt O95619)
Chain of UniProt O95619 (O95619 whole entry, looked up): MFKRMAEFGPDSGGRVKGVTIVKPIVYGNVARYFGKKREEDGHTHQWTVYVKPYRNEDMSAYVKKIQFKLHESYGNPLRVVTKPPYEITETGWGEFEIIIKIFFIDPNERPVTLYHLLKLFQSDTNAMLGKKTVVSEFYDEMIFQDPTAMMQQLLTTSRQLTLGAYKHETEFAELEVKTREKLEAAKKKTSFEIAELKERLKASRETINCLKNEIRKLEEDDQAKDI
inactive: erlotinib -0.017 | [1] -0.018 | [2] -0.018 | [3] 0.045 | [4] -0.079 | [5] -0.013 | [6] -0.027 | [7] 0.007 | [8] 0.034 | IRAK-1-4 Inhibitor I 0.002 | ibrutinib 0.02 | [9] 0.016 | ralimetinib 0.003 | [10] 0.009 | [11] 0.001 | [12] 0.01 | [13] -0.004 | [14] 0.041 | [15] -0.035 | [16] -0.039

UTP3 (UniProt Q9NQZ2)
inactive: erlotinib -0.051 | [1] -1.41 | [2] -0.088 | [3] -0.063 | [4] -0.039 | [5] -0.018 | [6] 0.021 | [7] -0.067 | [8] -0.09 | IRAK-1-4 Inhibitor I -0.041 | ibrutinib 0.053 | [9] 0.001 | ralimetinib 0.055 | [10] -0.051 | [11] -0.058 | [12] 0.026 | [13] -0.123 | [14] -0.016 | [15] -0.023 | [16] -0.018

WDR36 (UniProt Q8NI36)
inactive: erlotinib 0 | [1] 0.02 | [2] -0.031 | [3] 0.027 | [4] -0.025 | [5] 0.017 | [6] 0.008 | [7] 0.014 | [8] 0.004 | IRAK-1-4 Inhibitor I -0.049 | ibrutinib -0.02 | [9] -0.01 | ralimetinib 0.019 | [10] -0.004 | [11] 0.03 | [12] 0.048 | [13] 0 | [14] 0.019 | [15] 0.013 | [16] 0.033

WRNIP1 (UniProt Q96S55)
Chain of UniProt Q96S55 (Q96S55 whole entry, looked up): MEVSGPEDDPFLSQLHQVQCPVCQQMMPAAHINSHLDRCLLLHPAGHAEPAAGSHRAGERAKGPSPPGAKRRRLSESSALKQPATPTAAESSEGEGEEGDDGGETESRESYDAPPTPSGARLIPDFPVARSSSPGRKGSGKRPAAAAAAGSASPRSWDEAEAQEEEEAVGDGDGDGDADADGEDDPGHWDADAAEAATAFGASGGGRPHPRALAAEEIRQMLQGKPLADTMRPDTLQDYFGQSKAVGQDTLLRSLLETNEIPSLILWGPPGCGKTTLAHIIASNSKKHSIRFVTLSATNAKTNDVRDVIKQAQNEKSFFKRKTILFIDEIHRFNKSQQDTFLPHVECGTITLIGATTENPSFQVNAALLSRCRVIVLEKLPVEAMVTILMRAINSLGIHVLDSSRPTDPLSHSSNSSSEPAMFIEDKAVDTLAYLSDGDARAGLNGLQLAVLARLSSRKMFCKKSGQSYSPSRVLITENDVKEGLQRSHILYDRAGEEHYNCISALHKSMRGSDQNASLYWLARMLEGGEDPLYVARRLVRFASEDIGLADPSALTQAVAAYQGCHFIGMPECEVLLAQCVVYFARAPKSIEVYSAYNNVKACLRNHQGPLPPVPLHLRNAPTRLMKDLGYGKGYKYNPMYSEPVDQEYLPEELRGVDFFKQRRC
inactive: erlotinib 0.019 | [1] -0.128 | [2] -0.014 | [3] -0.024 | [4] -0.005 | [5] 0.003 | [6] -0.064 | [7] 0.028 | [8] 0.023 | IRAK-1-4 Inhibitor I -0.05 | ibrutinib 0.025 | [9] 0.026 | ralimetinib 0.051 | [10] 0.026 | [11] 0.001 | [12] 0.045 | [13] 0.013 | [14] -0.023 | [15] -0.003 | [16] -0.023

WDR24 (UniProt Q96S15)
Chain of UniProt Q96S15 (Q96S15 whole entry, looked up): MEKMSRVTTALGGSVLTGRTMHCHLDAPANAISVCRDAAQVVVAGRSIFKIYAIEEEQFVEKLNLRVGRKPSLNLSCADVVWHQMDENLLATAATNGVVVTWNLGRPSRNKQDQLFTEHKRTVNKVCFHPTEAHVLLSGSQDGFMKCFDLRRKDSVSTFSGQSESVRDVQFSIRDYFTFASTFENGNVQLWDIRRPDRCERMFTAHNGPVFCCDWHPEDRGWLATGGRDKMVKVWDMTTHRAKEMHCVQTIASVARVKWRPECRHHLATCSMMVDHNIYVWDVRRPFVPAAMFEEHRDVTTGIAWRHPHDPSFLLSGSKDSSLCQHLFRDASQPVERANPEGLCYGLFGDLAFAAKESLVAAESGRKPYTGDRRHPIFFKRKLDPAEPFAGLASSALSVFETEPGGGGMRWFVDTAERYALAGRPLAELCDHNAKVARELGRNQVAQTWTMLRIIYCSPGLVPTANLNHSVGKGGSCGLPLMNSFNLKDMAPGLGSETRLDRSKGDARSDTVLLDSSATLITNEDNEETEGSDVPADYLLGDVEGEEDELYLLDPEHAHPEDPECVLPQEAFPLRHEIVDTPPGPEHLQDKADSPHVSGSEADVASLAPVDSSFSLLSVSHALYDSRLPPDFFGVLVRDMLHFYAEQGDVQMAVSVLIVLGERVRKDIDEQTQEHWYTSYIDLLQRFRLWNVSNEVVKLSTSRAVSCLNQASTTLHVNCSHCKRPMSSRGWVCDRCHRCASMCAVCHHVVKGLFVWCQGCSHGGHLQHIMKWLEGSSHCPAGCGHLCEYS
inactive: erlotinib 0.023 | [1] 0.014 | [2] 0.029 | [3] -0.042 | [4] -0.018 | [5] 0.058 | [6] -0.012 | [7] -0.034 | [8] -0.007 | IRAK-1-4 Inhibitor I 0.034 | ibrutinib -0.044 | [9] -0.016 | ralimetinib 0.025 | [10] -0.022 | [11] 0.041 | [12] 0.055 | [13] -0.011 | [14] 0.033 | [15] -0.034 | [16] 0.021

USP3 (UniProt Q9Y6I4)
inactive: erlotinib -0.001 | [1] 0.05 | [2] 0.033 | [3] 0.031 | [4] 0.018 | [5] 0.011 | [6] 0.014 | [7] -0.037 | [8] 0.035 | IRAK-1-4 Inhibitor I -0.044 | ibrutinib 0.01 | [9] 0.048 | ralimetinib 0.042 | [10] -0.027 | [11] 0.014 | [12] 0.024 | [13] 0.011 | [14] -0.014 | [15] 0.016 | [16] -0.025

USP16 (UniProt Q9Y5T5)
Chain of UniProt Q9Y5T5 (Q9Y5T5 whole entry, looked up): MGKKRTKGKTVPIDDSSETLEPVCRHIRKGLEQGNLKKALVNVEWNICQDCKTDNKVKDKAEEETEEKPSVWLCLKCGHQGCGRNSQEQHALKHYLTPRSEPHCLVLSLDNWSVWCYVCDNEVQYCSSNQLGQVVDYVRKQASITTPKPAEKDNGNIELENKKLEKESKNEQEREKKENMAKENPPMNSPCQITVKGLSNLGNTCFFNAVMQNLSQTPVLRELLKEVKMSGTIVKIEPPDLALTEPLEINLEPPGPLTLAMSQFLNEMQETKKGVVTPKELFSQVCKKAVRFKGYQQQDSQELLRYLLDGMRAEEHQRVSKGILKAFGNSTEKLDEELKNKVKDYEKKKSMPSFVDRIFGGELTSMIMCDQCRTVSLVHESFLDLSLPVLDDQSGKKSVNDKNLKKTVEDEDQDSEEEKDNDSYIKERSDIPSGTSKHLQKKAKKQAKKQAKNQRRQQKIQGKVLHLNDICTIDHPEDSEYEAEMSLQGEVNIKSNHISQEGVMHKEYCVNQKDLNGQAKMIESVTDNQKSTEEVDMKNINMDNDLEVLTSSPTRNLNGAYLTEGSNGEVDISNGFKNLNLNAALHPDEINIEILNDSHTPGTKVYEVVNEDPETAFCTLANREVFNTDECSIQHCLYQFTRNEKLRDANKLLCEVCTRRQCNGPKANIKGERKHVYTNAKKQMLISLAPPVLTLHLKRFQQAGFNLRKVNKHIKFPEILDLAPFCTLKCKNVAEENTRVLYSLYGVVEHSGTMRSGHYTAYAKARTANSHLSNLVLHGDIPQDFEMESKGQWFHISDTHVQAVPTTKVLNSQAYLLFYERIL
inactive: erlotinib -0.002 | [1] -0.01 | [2] -0.01 | [3] -0.002 | [4] 0.011 | [5] 0.036 | [6] -0.016 | [7] -0.028 | [8] -0.005 | IRAK-1-4 Inhibitor I -0.033 | ibrutinib -0.027 | [9] -0.035 | ralimetinib -0.001 | [10] 0.011 | [11] 0.017 | [12] 0 | [13] -0.06 | [14] -0.027 | [15] -0.012 | [16] 0.019

WDR77 (UniProt Q9BQA1)
Chain of UniProt Q9BQA1 (Q9BQA1 whole entry, looked up): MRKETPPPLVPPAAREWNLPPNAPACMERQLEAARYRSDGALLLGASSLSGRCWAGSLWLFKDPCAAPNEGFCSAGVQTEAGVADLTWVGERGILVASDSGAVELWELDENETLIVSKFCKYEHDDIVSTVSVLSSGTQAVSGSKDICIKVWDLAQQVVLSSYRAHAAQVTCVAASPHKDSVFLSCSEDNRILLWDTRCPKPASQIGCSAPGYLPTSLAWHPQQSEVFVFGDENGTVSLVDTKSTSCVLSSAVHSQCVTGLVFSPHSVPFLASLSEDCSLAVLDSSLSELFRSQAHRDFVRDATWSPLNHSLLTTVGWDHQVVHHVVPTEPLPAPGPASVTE
inactive: erlotinib -0.008 | [1] -0.073 | [2] -0.018 | [3] 0.025 | [4] -0.021 | [5] -0.009 | [6] 0.011 | [7] 0.004 | [8] 0.014 | IRAK-1-4 Inhibitor I 0.002 | ibrutinib 0.016 | [9] 0.022 | ralimetinib 0.031 | [10] 0.024 | [11] -0.012 | [12] -0.022 | [13] -0.004 | [14] 0.007 | [15] -0.01 | [16] 0.032
